Compound activity (PubChem BioAssay)
Rows were chosen to be rich in hits. Some 10% of all compounds tested hit in one or more screens of this group.
Six1-Eya2 inh: blocks human Six1 binding to Eya2; Q15475+O00167; activity change, % (concentration not given with the values); AlphaScreen GST-Six1/His-Eya2 binding, biochemical; active compounds read low; hit rate 0.56% among 360,000; in the data active = activity change below about -65%; inconclusive = mostly about -30% to -63%; note: % is set by controls: 0 for no effect and ±100 for the full control effect
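AlphaScreen luminescence read after one hour at 37 °C in darkness. Pin-transferred compounds met GST-Six1 and His-Eya2 protein (5X stock 250 nM/500 nM) plus glutathione donor and Ni-chelate acceptor beads (5X, 50 ug/mL).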
HP1b binding inh: inhibitors of HP1-beta chromodomain binding to methylated histone tails. hit rate 0.56% among 390,000. Potency, µM (doses to about 114 µM), without a hit: at the top dose activity change, negative = inhibition, hits mostly inhibitors. AID 540317. AlphaScreen HP1-beta / biotin-H3K9me3 peptide binding. P83916; note: potency is the fitted concentration of half-maximal effect; nearly all actives have a fitted effect of over 70% in size
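Compound inhibition of the preformed complex between 50 nM HP1-beta and 50 nM biotinylated H3K9me3 peptide was read by AlphaScreen. Buffer was PBS pH 7.4 with 0.01% Tween-20. Incubations ran 30 min at room temperature, with 10 ug/mL donor/acceptor beads.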
BAZ2B block: BAZ2B (human) inhibition. Q9UIF8. AlphaScreen BAZ2B-H3K14Ac peptide displacement. Potency, µM (series often up to 114 µM), inactives show at the top dose activity change, negative = inhibition, hits mostly inhibitors. hit rate 4.4% among 360,000. AID 504333; note: potency is the fitted concentration of half-maximal effect; % is set by controls: 0 for no effect and ±100 for the full control effect; nearly all actives have a fitted effect of over 60% in size
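Protein-peptide AlphaScreen: BAZ2B 50 nM, b-H3K14Ac 50 nM, 1x PBS pH 7.4 + 0.01% Tween-20. Preincubation 30 min RT; cpd 30 min RT (top 110 uM); beads 20 min RT, light-protected.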
G9a inh: inhibitors of human histone lysine methyltransferase G9a; hit rate 8.8% among 350,000; Q96KQ7; G9a H3K9 monomethylation, AlphaScreen, 2 h; Potency, µM (doses to about 102 µM), inactives show at the top dose activity, negative = inhibition, hits mostly inhibitors; note: potency is the fitted concentration of half-maximal effect; % is set by controls: 0 for no effect and ±100 for the full control effect; nearly all actives have a fitted effect of over 75% in size
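Quantitative HTS format: methyltransferase activity on a biotin-tagged H3K9 peptide is measured by AlphaScreen, using a rabbit anti-monomethyl-H3K9 antibody with streptavidin donor and anti-IgG acceptor beads. Final levels are 20 nM enzyme, 500 nM peptide, 20 uM SAM; 2 h RT.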
JMJD2A Tudor inh: JMJD2A Tudor domain (human) inhibition; AID 504339; Potency, µM (titrated, usually from 114 µM), for the others: at the highest dose activity change, negative = inhibition, usual class: inhibitors; hit rate 4.4% among 390,000; AlphaScreen JMJD2A-Tudor / H3K4me3 peptide binding; note: potency is the fitted concentration of half-maximal effect; % is set by controls: 0 for no effect and ±100 for the full control effect; nearly all actives have a fitted effect of over 50% in size
CtBP-E1A inh: CtBP/E1A binding inhibition | AlphaScreen GST-E1A/His-CtBP binding, 1536-well; active compounds read low | activity change, % (test concentration not listed) | hit rate 0.49% among 340,000 | AID 651724; in the data active = activity change below about -65%; inconclusive = mostly about -30% to -63%; note: % is set by controls: 0 for no effect and ±100 for the full control effect
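GST-E1A and His-tagged CtBP (125 nM each as 5X stock) were preincubated with pin-transferred compound for 2 h at 37 °C in the dark, then glutathione donor and nickel acceptor beads were added for 1 h before AlphaScreen reading.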
Active calls of the source: *; ? = inconclusive; nt = no result shown; ! = a repeat was not active; [ ] = dose if it differs, or a comment. Unless noted, calls come from the whole dose curve; as a rule, active = well fitted inhibition curve with a large enough effect; inconclusive = small, poorly fitted or top-dose-only effect; inactive = no such curve, though single readings can be large or run the other way.

SMILES	Six1-Eya2 inh	HP1b binding inh	BAZ2B block	G9a inh	JMJD2A Tudor inh	CtBP-E1A inh
CSc1ccccc1NC(=O)CN(C)CC(=O)Nc1ccccc1N1CCOCC1	0.6	24.8%	-2.3%	86.5%[59 µM]	-14.6%	1.9
Cc1ccsc1/C=N/n1c(-c2ccncc2)n[nH]c1=S	7.6	-16.6%	-35.5%	1.12µM*	3.16µM*	29.5
CC(=O)c1c(N2CCCC2)[nH]c(-c2ccccc2)nc1=S	-5.9	4.5%	?	?	-21.8%	-2.6
CC(=O)c1c(COC(=O)c2ccncc2)nc2ccccc2[n+]1[O-]	-9.3	9.6%	39.8µM*	1µM*	-1.6%	-2.5
O=C1Nc2ccc(Cl)cc2C(C#CC2CC2)(C(F)(F)F)O1 (stereo not given)	-1.0	37.4%	-3.0%	4.4%[12.7 µM]	-8.3%	0.7
O=C(O)c1ccc(OCCOc2ccccc2)cc1	-6.4	32.9%	-10.6%	-0.9%	-3.6%	nt
CCOc1ccc(S(=O)(=O)N2CCN(C(=O)CCOc3ccccc3C)CC2)cc1	-3.9	26.2%	7.6%	12.6µM*	-2.1%	3.4
O=C(O)C(Cc1ccccc1)N1C(=O)/C(=C/c2cccs2)SC1=S (stereo not given)	?	-9.2%	?	22.4µM*	?	?
CCOC(=O)c1oc2c(C)c(O)ccc2c(=O)c1-c1nncn1-c1ccccc1	1.2	17.0%	-6.1%	24.3%[59 µM]	-8.9%	-5.6
COc1ccc(C(=O)NCC(=O)OCC(=O)N2N=C(c3ccc(Cl)cc3)CC2c2ccco2)cc1OC (stereo not given)	-7.4	16.5%	-26.8%	20µM*	-35.4%	nt
COc1ccc([C@H]2CC(=O)C=C(c3cc(OC)ccc3OC)C2)cc1	-9.4	29.5%	-7.3%	18.1%[2.33 µM]	-25.9%	-11.9
O=C(c1cccs1)N1CCc2c([nH]c3ccccc23)C1c1ccc(Cl)cc1 (stereo not given)	-18.3	-17.9%	-38.9%	?	-35.8%	-13.9
CC(NCC1(N2CCOCC2)CCCCC1)C(=O)N1CCc2ccccc21 (stereo not given)	4.4	?	39.8µM*	?	2.82µM*	5.8
O=C(N/N=C(\c1ccccc1)c1cccnc1)c1cc(O)ccc1O	nt	nt	-34.3%	10µM*	nt	nt
COc1ccc(OC)c(C2=C/C(=C/c3ccccn3)C(=O)O2)c1	-4.9	37.8%	?	-48.8%[59 µM]	-2.1%	0.0
Cc1cc(C)c(/C=C/c2onc(C)c2S(=O)(=O)N2CCC(C(=O)NCCc3ccccc3)CC2)c(C)c1	nt	21.9%[57 µM]	3.1%	6.8%[59 µM]	-13.7%	nt
C#CCOCCOCCOCCNc1nc(N2CCOCC2)nc(N2CCN(C(=O)CCCCCCCCCCNC(=O)[C@H](CO)n3cc(CCCCCN)nn3)CC2)n1	-6.8	8.2%	-8.3%	6.0%[2.33 µM]	?	-9.4
N#Cc1nc(-c2cccs2)oc1N1CCN(Cc2ccccc2)CC1	?	?	25.1µM*	?	?	4.3
Cc1cc(C2=NNC(=NC3CC3)SC2)c(C)n1-c1ccccc1F	-11.4	?	?	?	28.2µM*	1.3
CC1CCCC(NCC(O)COC(c2ccc(F)cc2)c2ccc(F)cc2)C1C (stereo not given)	2.3	?	?	8.91µM*	1µM*	-1.1
O=[N+]([O-])c1cccnc1Oc1ccc(OCc2ccccc2)cc1	-9.6	12.6%	-16.4%	5.0%	-24.6%	-6.0
Cn1c(=O)c(=O)n(C)c2cc(N3CCCCC3)c(NS(=O)(=O)c3ccc([N+](=O)[O-])cc3)cc21	-13.3	39.0%	-36.5%	31.6µM*	-31.1%	-23.7
Cc1ccc(S(=O)(=O)N(C)C)cc1NC(=O)COC(=O)c1sc2cc(Cl)ccc2c1Cl	12.9	26.6%	-1.0%	31.0%[12.7 µM]	-2.4%	-6.3
O=C(CCn1c(=S)[nH]c2ccccc2c1=O)NCC1CCCO1 (stereo not given)	-2.9	41.4%	1.2%	?	50.1µM*	4.7
O=C(Nc1ccc(O)c(-c2nc3ccccc3s2)c1)c1cc(=O)c2ccccc2o1	12.1	0.7%	-3.2%	-6.4%[59 µM]	-18.1%	19.8
SMILES	Six1-Eya2 inh	HP1b binding inh	BAZ2B block	G9a inh	JMJD2A Tudor inh	CtBP-E1A inh
CCOCCCn1c(=S)[nH]c2cc(C(=O)N3CCN(C)CC3)ccc2c1=O	3.8	15.4%	?	?	22.4µM*	-6.7
CCCCn1c(=O)[nH]c(=O)c2c1nc(Cn1ncc(Cl)c(Cl)c1=O)n2CCC	-13.4	-26.9%[57 µM]	3.4%	35.5µM*	?	3.1
C/C(CC(=O)NC1CCCC1)=N\NC(=O)C1CCCCC1	-1.6	29.2%	-16.0%	6.0%	1.4%	0.3
CN(C)c1ccc(/C=C2\CCCCC2=O)cc1	-3.0	-9.2%	?	50.1µM*	?	3.0
Nc1cc2c(cc1O)CCCC2	-2.9	?	-30.6%	nt	2.51µM*	0.6
COC(=O)c1scc(-c2ccc(C)cc2)c1S(=O)(=O)N1CCN(c2ccc(F)cc2)CC1	nt	?	-29.0%	?	-28.3%	nt
O=S1(=O)N=C(N(CCO)/N=C/C=C/c2ccccc2)c2ccccc21	-84.8*	13.1%	-19.6%	-8.3%[59 µM]	-24.2%	-89.0*
Oc1ccc2ccccc2c1/C=N/c1nc2c(s1)CCCC2	-8.3	?	-35.4%	1.41µM*	50.1µM*	2.1
O=C(N/N=C/c1ccccc1Cl)c1[nH]c2ccc(Br)cc2c1-c1ccccc1	-3.2	47.3%	-4.6%	-7.4%	-7.7%	9.7
c1ccc(NCc2ccccn2)cc1	-2.1	16.9%	79.4µM*	3.6%	-32.2%	nt
CN(C)CCC(=O)c1ccc(F)cc1	2.5	33.3%	-1.2%	?	-12.5%[11.4 µM]	0.5
CCn1c(=O)cc(OCC(=O)N2CCN(c3ccc(C)cc3)C(C)C2)c2ccccc21 (stereo not given)	nt	-8.7%	?	6.31µM*	-34.7%	nt
CCOC(=O)c1c(S(=O)(=O)NCC(=O)Nc2ccc(OC)cc2)c(C)n(C)c1C	-8.7	11.1%[57 µM]	-12.1%	-3.2%	-13.5%	nt
Cc1ccc2c(c1)N(CCCC(=O)Nc1cccc(C(F)(F)F)c1)C(=O)CO2	-6.7	-16.2%[57 µM]	-3.5%	13.5%[59 µM]	15.8µM*!	3.4
CC(=O)N1CCc2c(sc(NC(=O)CN3C(=O)CCC3=O)c2C(N)=O)C1	-8.1	-11.1%	10.2%	?	-22.8%	-12.1
Cc1nn(CC(=O)NCCc2ccc(Cl)cc2)c(=O)c2cccn12	-1.2	7.9%	-11.3%	-9.7%[59 µM]	?	-1.4
Nc1nc(-c2ccccc2)c(C(=O)Nc2ccccc2)s1	-7.0	26.8%	-11.8%	-7.4%	-13.0%	nt
Cc1ccccc1NC(=O)c1sc2nc3c(cc2c1N)CN(Cc1ccccc1)CC3	nt	45.3%	-8.8%	?	-0.3%	nt
Cc1c(NC(=O)C(C)OC(=O)c2ccc(Cl)nc2)c(=O)n(-c2ccccc2)n1C (stereo not given)	5.1	5.4%	6.7%	-0.5%[59 µM]	-15.0%	6.0
CC1=C(C(=O)Nc2ccccc2)C(c2ccncc2)n2nc(SCc3ccccc3)nc2N1 (stereo not given)	nt	23.4%	?	-4.3%[59 µM]	-9.9%	nt
CC(Nc1ccc(F)cc1)=[N+](C)CCNS(=O)(=O)c1ccc(Cl)cc1	-10.2	?	50.1µM*	22.4µM*	20µM*	0.0
CCOc1ccc(Nc2oc(-c3ccc(COc4ccc(C)cc4)o3)nc2C#N)cc1	nt	3.9%	?	-25.3%[59 µM]	-24.2%	nt
COc1ccc(-c2nn(-c3ccccc3)cc2C(=O)Nc2cccc(C(=O)O)c2)cc1[N+](=O)[O-]	7.5	-28.4%	39.8µM*	nt	50.1µM*	nt
COc1ccc(C(=O)NNC(=O)C2=NN(c3ccccc3)C(=O)CC2)cc1	2.3	67.8%	6.6%	nt	-10.8%	3.0
